From PubChem BioAssay AID602144 (Vanderbilt Specialized Chemistry Center, 2011)
Unmarked numbers belong to inactive results. Active and inactive are the calls of the source. Rule as the data show it: active = remaining activity below about 50%; inactive = the rest.

target: Phospholipase D1 (Homo sapiens) (UniProt Q13393); assay: PLD1 inhibitors in cells, Calu-1 cells, single concentration (AID 602144); details: cellular PLD1 activity, hits give low values;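 also: tested at 200 nM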
Sequence (Q13393 whole entry, looked up): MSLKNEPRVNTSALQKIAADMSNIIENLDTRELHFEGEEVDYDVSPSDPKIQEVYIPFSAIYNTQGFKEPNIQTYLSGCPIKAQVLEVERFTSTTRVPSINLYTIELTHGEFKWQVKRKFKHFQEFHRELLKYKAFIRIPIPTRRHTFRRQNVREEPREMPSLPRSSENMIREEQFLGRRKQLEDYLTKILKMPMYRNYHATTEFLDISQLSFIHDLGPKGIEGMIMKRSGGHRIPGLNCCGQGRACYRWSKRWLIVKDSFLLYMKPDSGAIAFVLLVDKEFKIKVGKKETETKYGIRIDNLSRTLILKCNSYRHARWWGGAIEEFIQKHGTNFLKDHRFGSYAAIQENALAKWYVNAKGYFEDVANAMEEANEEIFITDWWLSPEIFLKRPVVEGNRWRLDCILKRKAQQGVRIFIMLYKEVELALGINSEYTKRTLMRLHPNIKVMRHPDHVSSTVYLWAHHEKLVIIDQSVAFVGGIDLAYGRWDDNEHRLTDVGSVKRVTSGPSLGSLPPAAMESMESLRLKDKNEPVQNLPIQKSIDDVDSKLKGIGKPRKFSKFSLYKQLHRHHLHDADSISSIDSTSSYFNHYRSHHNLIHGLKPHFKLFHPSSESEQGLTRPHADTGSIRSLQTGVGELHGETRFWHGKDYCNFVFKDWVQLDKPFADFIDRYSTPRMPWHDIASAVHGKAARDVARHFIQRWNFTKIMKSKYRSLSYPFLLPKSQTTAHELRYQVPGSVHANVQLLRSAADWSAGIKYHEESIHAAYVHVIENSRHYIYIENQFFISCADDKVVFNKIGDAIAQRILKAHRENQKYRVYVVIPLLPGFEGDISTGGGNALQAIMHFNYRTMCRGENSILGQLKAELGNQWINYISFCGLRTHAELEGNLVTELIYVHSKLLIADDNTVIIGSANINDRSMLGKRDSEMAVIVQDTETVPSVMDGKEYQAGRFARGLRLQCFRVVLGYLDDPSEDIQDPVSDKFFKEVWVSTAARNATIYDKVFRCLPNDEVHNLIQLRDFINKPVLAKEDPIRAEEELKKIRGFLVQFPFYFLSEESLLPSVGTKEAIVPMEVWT
Sequence (Q13393 whole entry, looked up): as above

SMILES	remaining activity
O=C(NCCN1CCC2(CC1)C(=O)NCN2c1ccccc1)C(c1ccccc1)c1ccccc1	99.2%
C[C@@H](CN1CCC2(CC1)C(=O)NCN2c1ccc(F)c(F)c1)NC(=O)c1ccc2ccccc2c1	25.7% (active)
O=C(NCCN1CCC2(CC1)C(=O)NCN2c1ccc(F)cc1)c1ccc(F)cc1	78.2%
O=C(NCCN1CCC2(CC1)C(=O)NCN2c1ccccc1)c1ccc2cc(F)ccc2c1	73.9%
O=C(NCCN1CCC2(CC1)C(=O)NCN2c1ccc(F)cc1)c1cc2cc(F)ccc2[nH]1	48.1% (active)
O=C(NCCN1CCC2(CC1)C(=O)NCN2c1ccc(F)c(F)c1)c1ccc(Cl)cc1	94.9%
O=C(NCCN1CCC2(CC1)C(=O)NCN2c1ccc(F)c(F)c1)c1ccc(F)cc1	101%
O=C(NCCN1CCC2(CC1)C(=O)NCN2c1ccc(Cl)cc1)c1ccc(F)cc1	123%
O=C(NCCN1CCC2(CC1)C(=O)NCN2c1cccc(F)c1)c1cnc2ccccc2c1	79%
